Experimental data published in the supplement of paper PMC4466140.

Tests used:
Assay in all cases: SPOT peptide array binding signal intensity (averaged, normalized) (arbitrary units (background-subtracted, floor 0; scale differs between SH3 domains)); higher = stronger binding of the SH3 domain to the peptide
[1] = biological target: ScBbc1
Outline: (§1)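 Spot intensities were captured after detection with anti-GST antibody, an HRP-linked anti-mouse secondary and luminol, and quantified with Genespotter. The probes were GST-fused SH3 domains from four yeast species, produced in E. coli BL21(DE3), purified on glutathione Sepharose and incubated at 10 μg/ml overnight at 4°C on cellulose-bound synthetic 15-mer peptides with cysteines replaced by serines. Binding signal is the normalized, background-subtracted spot intensity averaged over replicates, and its arbitrary units differ between domains.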

[2] = biological target: ScBem1-D1
Outline: as §1

[3] = biological target: ScBzz1-D1
Outline: as §1

[4] = biological target: ScBzz1-D2
Outline: as §1

[5] = biological target: ScCyk3
Outline: as §1

[6] = biological target: ScFus1
Outline: as §1

[7] = biological target: ScHof1
Outline: as §1

[8] = biological target: ScHse1
Outline: as §1

[9] = biological target: ScLsb1
Outline: as §1

[10] = biological target: ScLsb2
Outline: as §1

[11] = biological target: ScLsb3
Outline: as §1

[12] = biological target: ScLsb4
Outline: as §1

[13] = biological target: ScMyo3
Outline: as §1

[14] = biological target: ScMyo5
Outline: as §1

[15] = biological target: ScNbp2
Outline: as §1

[16] = biological target: ScPex13
Outline: as §1

[17] = biological target: ScRvs167
Outline: as §1

[18] = biological target: ScSho1
Outline: as §1

[19] = biological target: ScSla1-D1-D2
Outline: as §1

[20] = biological target: ScSla1-D3
Outline: as §1

[21] = biological target: SpAbp1-D1
Outline: as §1

[22] = biological target: SpBbc1
Outline: as §1

[23] = biological target: SpBzz1-D1
Outline: as §1

[24] = biological target: SpBzz1-D2
Outline: as §1

[25] = biological target: SpCyk3
Outline: as §1

[26] = biological target: SpHof1
Outline: as §1

[27] = biological target: SpHof1-2
Outline: as §1

[28] = biological target: SpHof1-3
Outline: as §1

[29] = biological target: SpHse1
Outline: as §1

[30] = biological target: SpLsb1
Outline: as §1

[31] = biological target: SpLsb4
Outline: as §1

[32] = biological target: SpMyo1
Outline: as §1

[33] = biological target: SpNbp2
Outline: as §1

[34] = biological target: SpPex13
Outline: as §1

[35] = biological target: SpRvs167
Outline: as §1

[36] = biological target: SpSla1-D1-D2
Outline: as §1

[37] = biological target: SpSla1-D3
Outline: as §1

B1: unnamed (peptide)
chain: NIKVLLNPKLGKPVK
SPOT peptide array binding signal intensity [1]: 0.25
SPOT peptide array binding signal intensity [2]: 7
SPOT peptide array binding signal intensity [3]: 32
SPOT peptide array binding signal intensity [4]: 207
SPOT peptide array binding signal intensity [5]: 10.5
SPOT peptide array binding signal intensity [6]: 527
SPOT peptide array binding signal intensity [7]: 1.25
SPOT peptide array binding signal intensity [8]: 1460
SPOT peptide array binding signal intensity [9]: 5.75
SPOT peptide array binding signal intensity [10]: 1
SPOT peptide array binding signal intensity [11]: 1.53e-05
SPOT peptide array binding signal intensity [12]: 3
SPOT peptide array binding signal intensity [13]: 1
SPOT peptide array binding signal intensity [14]: 1
SPOT peptide array binding signal intensity [15]: 29
SPOT peptide array binding signal intensity [16]: 4.5
SPOT peptide array binding signal intensity [17]: 21.8
SPOT peptide array binding signal intensity [18]: 696
SPOT peptide array binding signal intensity [19]: 42
SPOT peptide array binding signal intensity [20]: 7.75
SPOT peptide array binding signal intensity [21]: 30.5
SPOT peptide array binding signal intensity [22]: 11.2
SPOT peptide array binding signal intensity [23]: 132
SPOT peptide array binding signal intensity [24]: ≤ 0
SPOT peptide array binding signal intensity [25]: ≤ 0
SPOT peptide array binding signal intensity [26]: 75.5
SPOT peptide array binding signal intensity [27]: 13
SPOT peptide array binding signal intensity [28]: 640
SPOT peptide array binding signal intensity [29]: 558
SPOT peptide array binding signal intensity [30]: 1.75
SPOT peptide array binding signal intensity [31]: 26
SPOT peptide array binding signal intensity [32]: ≤ 0
SPOT peptide array binding signal intensity [33]: 95.5
SPOT peptide array binding signal intensity [34]: 13
SPOT peptide array binding signal intensity [35]: 18.2
SPOT peptide array binding signal intensity [36]: ≤ 0
SPOT peptide array binding signal intensity [37]: 4
